Data as given in the supplement of paper PMC10849652.
About 7,900 targets were measured; listed, in parts, are those with a hit and a random draw of the rest. About 0.6% of all pairs of compound and target were hits.

Columns and labels:
Test in all cases: log2 fold change, soluble protein after heating vs DMSO (PISA); higher = thermal stabilisation; K562 cells, 10 uM, 30 min; active = over 0.2 and 3.5 SD of the protein, either way, in both replicates (recomputed)
[1] = compound: CC1=C(C=C(C=C1)NC(=O)C2=CC(=CC=C2)C(C)(C)C#N)NC3=CC4=C(C=C3)N=CN(C4=O)C
Procedure, shortened: (§1)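 Aliquots of K562 cells (2×10^6 cells/mL) treated with 10 μM compound for 30 min were heated for 3 min over 48°C-58°C. After pooling and extraction in PBS with 0.5% NP-40 at 4°C, soluble protein from a 21,000xg, 90 min spin was quantified by TMTpro 16plex LC-MS/MS with channel sums equalised. Thermal stability is expressed against control samples, from duplicates, as a log2 fold change.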

[2] = compound: CC1=C(C=C(C=C1)NC(=O)C2=CC(=CC=C2)N(C)C)NC(=O)C3=CC=C(C=C3)O
Procedure, shortened: as §1

[3] = compound: CC1=CC=C(C=C1)SC2=C3C=C(SC3=CN=C2)C(=O)N
Procedure, shortened: as §1

[4] = compound: CC1=NC(=CC=C1)C2=C(N=C(N2)C(C)(C)C)C3=CC4=NC=CN=C4C=C3
Procedure, shortened: as §1

Nexturastat A = compound: CCCCN(Cc1ccc(C(=O)NO)cc1)C(=O)Nc1ccccc1 [Nexturastat A]
Procedure, shortened: as §1

vemurafenib = compound: CCCS(=O)(=O)Nc1ccc(F)c(C(=O)c2c[nH]c3ncc(-c4ccc(Cl)cc4)cc23)c1F [vemurafenib]
Procedure, shortened: as §1

[5] = compound: CCCS(=O)(=O)Nc1ccc(F)c(C(=O)c2c[nH]c3ncc(Cl)cc23)c1F
Procedure, shortened: as §1

[6] = compound: CCCc1cc(C)[nH]c(=O)c1CNC(=O)c1cc(-c2ccnc(N3CCN(C)CC3)c2)cc2c1cnn2C(C)C
Procedure, shortened: as §1

givinostat = compound: CCN(CC)Cc1ccc2cc(COC(=O)Nc3ccc(C(=O)NO)cc3)ccc2c1 [givinostat]
Procedure, shortened: as §1

barasertib = compound: CCN(CCCOc1ccc2c(Nc3cc(CC(=O)Nc4cccc(F)c4)[nH]n3)ncnc2c1)CCOP(=O)(O)O [barasertib]
Procedure, shortened: as §1

[7] = compound: CC[C@@H]1C(=O)N(C)c2cnc(Nc3ccc(C(=O)NC4CCN(C)CC4)cc3OC)nc2N1C1CCCC1
Procedure, shortened: as §1

volasertib = compound: CC[C@@H]1C(=O)N(C)c2cnc(Nc3ccc(C(=O)N[C@H]4CC[C@H](N5CCN(CC6CC6)CC5)CC4)cc3OC)nc2N1C(C)C [volasertib]
Procedure, shortened: as §1

epoxomicin = compound: CC[C@H](C)[C@@H](C(=O)N[C@@H]([C@@H](C)O)C(=O)N[C@@H](CC(C)C)C(=O)[C@]1(CO1)C)NC(=O)[C@H]([C@@H](C)CC)N(C)C(=O)C [epoxomicin]
Procedure, shortened: as §1

[8] = compound: CCn1c(C(=O)N(C2CC2)C2CC2)cc2c3c(ncn3C)c(Nc3cc(C)n(C)n3)nc21
Procedure, shortened: as §1

[9] = compound: CCn1cc(-c2ccnc3[nH]c(-c4cccc(CN(C)C)c4)cc23)c(-c2ccc(NC(=O)N(C)C)cc2)n1
Procedure, shortened: as §1

[10] = compound: CN(C)CC(=O)Nc1ccc2[nH]c(=O)c3ccccc3c2c1
Procedure, shortened: as §1

rosiglitazone = compound: CN(CCOC1=CC=C(C=C1)C[C@H]2C(=O)NC(=O)S2)C3=CC=CC=N3 (racemic) [rosiglitazone]
Procedure, shortened: as §1

[11] = compound: CN1C2=C(C3=C1C(=O)N(N=C3)CC4=CC(=CC=C4)N)SC(=C2)S(=O)C
Procedure, shortened: as §1

[12] = compound: CN1CCC(CNc2ccc3ncc(-c4cccc(OC(F)(F)F)c4)n3n2)CC1
Procedure, shortened: as §1

[13] = compound: CC[C@H](C)N1C=C(C2=C(C=C(C=C21)C3=CN=C(C=C3)N4CCNCC4)C(=O)NCC5=C(C=C(NC5=O)C)C)C
Procedure, shortened: as §1

Measured: log2 fold change

RAF1 isoform 2 (UniProt P04049)
inactive: [1] 0.317 | [2] 0.056 | [3] 0.078 | [4] -0.043 | Nexturastat A 0.077 | vemurafenib 0.17 | [5] 0.438 | [6] -0.113 | givinostat 0.016 | barasertib 0.044 | [7] 0.135 | volasertib -0.361 | epoxomicin -0.003 | [8] 0.034 | [9] -0.241 | [10] 0.028 | rosiglitazone 0.042 | [11] -0.129 | [12] -0.222

RNF187 (UniProt Q5TA31)
inactive: [1] -0.074 | [2] -0.102 | [3] 0.048 | [4] -0.005 | Nexturastat A 0.085 | vemurafenib -0.106 | [5] 0.039 | [6] 0 | givinostat 0.036 | barasertib 0.041 | [7] 0.155 | volasertib 0.074 | [13] 0.061 | epoxomicin 0.15 | [8] -0.061 | [9] 0.002 | [10] 0.24 | rosiglitazone 0.004 | [11] -0.104 | [12] -0.073

RIOK3 (UniProt O14730)
UniProt O14730, sequence (O14730 whole entry, looked up): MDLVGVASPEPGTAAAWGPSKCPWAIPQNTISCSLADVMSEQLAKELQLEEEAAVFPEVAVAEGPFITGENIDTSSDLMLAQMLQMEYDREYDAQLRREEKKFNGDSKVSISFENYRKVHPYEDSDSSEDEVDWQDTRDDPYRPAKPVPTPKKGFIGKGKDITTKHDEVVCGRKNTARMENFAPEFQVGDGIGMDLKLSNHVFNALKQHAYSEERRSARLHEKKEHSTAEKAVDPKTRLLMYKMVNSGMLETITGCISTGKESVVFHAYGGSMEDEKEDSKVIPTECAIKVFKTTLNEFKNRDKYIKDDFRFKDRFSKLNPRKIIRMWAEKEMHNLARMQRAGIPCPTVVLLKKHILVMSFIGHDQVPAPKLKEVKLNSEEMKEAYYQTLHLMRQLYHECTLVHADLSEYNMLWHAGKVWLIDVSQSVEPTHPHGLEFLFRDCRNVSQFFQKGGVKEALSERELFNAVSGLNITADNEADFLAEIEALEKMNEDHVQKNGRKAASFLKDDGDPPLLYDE
inactive: [1] 0.026 | [2] 0.021 | [3] 0.009 | [4] 0.014 | Nexturastat A -0.094 | vemurafenib -0.012 | [5] -0.012 | [6] 0.011 | givinostat -0.003 | barasertib -0.003 | [7] 0.084 | volasertib 0.04 | [13] -0.01 | epoxomicin 0.072 | [8] 0.001 | [9] -0.053 | [10] -0.011 | rosiglitazone 0.024 | [11] -0.023 | [12] -0.041

SLC18B1 (UniProt Q6NT16)
UniProt Q6NT16, sequence (Q6NT16 whole entry, looked up): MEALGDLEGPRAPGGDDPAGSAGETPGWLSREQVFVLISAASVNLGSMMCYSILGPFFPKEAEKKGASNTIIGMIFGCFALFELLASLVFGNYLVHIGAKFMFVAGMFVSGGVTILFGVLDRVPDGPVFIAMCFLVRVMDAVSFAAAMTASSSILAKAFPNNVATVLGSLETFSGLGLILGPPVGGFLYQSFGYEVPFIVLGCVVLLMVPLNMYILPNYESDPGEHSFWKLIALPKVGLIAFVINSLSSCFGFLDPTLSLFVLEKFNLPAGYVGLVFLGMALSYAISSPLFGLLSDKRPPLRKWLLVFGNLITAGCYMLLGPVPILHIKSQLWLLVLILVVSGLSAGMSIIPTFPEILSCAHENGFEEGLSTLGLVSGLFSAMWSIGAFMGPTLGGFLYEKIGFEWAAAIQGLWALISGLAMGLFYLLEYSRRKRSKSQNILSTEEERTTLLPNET
inactive: [1] -0.016 | [2] -0.194 | [3] -0.07 | [4] -0.111 | Nexturastat A 0.034 | vemurafenib 0.069 | [5] 0.005 | [6] -0.044 | givinostat -0.02 | barasertib 0.084 | [7] 0.031 | volasertib -0.114 | [13] -0.034 | epoxomicin 0.022 | [8] 0.068 | [9] -0.005 | [10] -0.134 | rosiglitazone -0.044 | [11] -0.035
active: [12] -0.592

SETD3 (UniProt Q86TU7)
UniProt Q86TU7, sequence (Q86TU7 whole entry, looked up): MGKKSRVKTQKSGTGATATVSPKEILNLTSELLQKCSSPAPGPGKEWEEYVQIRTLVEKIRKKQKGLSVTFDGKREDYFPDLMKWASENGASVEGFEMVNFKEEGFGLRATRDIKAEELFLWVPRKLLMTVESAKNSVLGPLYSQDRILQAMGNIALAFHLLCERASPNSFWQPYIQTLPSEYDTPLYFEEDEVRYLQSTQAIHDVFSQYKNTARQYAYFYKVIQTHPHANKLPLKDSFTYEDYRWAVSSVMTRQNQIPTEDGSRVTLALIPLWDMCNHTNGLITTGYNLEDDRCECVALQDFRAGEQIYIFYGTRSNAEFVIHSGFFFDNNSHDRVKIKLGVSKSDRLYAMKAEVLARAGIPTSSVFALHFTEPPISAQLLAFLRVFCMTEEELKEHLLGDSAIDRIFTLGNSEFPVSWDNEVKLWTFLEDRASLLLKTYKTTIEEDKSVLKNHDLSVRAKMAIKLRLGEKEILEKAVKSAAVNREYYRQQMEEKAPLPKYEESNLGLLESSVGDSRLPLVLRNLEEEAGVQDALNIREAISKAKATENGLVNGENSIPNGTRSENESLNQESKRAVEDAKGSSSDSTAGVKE
inactive: [1] -0.008 | [2] 0.029 | [3] -0.01 | [4] 0.046 | Nexturastat A -0.024 | vemurafenib 0.035 | [5] -0.01 | [6] 0.034 | givinostat -0.037 | barasertib 0.026 | [7] -0.017 | volasertib -0.018 | [13] 0.055 | epoxomicin -0.024 | [8] -0.004 | [9] -0.002 | [10] -0.02 | rosiglitazone 0.015 | [11] -0.056 | [12] 0.06

RAB3IL1 (UniProt E9PK89)
inactive: [1] -0.069 | [2] -0.037 | [3] 0 | [4] 0.061 | Nexturastat A -0.111 | vemurafenib -0.08 | [5] -0.053 | givinostat 0.278 | barasertib -0.014 | [7] -0.012 | volasertib -0.137 | [13] 0.25 | epoxomicin 0.109 | [8] -0.138 | [10] 0.035 | rosiglitazone 0.017 | [12] -0.342
active: [9] -0.555

SETMAR (UniProt Q53H47)
UniProt Q53H47, sequence (Q53H47 whole entry, looked up): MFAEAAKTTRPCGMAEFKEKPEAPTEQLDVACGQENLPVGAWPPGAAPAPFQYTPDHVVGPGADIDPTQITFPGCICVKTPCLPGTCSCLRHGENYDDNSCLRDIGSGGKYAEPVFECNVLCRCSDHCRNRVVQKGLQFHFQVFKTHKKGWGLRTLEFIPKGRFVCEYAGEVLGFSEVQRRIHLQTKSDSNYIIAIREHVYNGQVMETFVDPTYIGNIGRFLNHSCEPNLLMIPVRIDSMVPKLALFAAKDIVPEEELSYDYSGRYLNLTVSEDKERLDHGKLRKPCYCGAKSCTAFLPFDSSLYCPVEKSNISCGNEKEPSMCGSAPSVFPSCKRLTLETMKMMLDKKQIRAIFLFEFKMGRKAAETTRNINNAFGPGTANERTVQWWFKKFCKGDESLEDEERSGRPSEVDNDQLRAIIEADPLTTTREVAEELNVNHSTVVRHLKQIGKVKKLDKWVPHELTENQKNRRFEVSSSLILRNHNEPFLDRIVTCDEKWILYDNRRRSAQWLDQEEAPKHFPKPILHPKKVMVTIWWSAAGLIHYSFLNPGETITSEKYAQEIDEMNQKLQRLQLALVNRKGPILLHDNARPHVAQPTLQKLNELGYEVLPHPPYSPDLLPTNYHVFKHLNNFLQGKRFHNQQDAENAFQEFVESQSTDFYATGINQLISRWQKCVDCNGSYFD
inactive: [1] 0.128 | [2] 0.061 | [3] -0.023 | [4] -0.049 | Nexturastat A -0.041 | vemurafenib 0.018 | [5] 0.021 | [6] 0.01 | givinostat -0.036 | barasertib 0.051 | [7] -0.071 | volasertib -0.045 | [13] 0.058 | epoxomicin 0.045 | [8] -0.047 | [9] 0.015 | [10] 0.012 | rosiglitazone 0.005 | [11] -0.045 | [12] 0.108

SAMD4B (UniProt Q5PRF9)
UniProt Q5PRF9, sequence (Q5PRF9 whole entry, looked up): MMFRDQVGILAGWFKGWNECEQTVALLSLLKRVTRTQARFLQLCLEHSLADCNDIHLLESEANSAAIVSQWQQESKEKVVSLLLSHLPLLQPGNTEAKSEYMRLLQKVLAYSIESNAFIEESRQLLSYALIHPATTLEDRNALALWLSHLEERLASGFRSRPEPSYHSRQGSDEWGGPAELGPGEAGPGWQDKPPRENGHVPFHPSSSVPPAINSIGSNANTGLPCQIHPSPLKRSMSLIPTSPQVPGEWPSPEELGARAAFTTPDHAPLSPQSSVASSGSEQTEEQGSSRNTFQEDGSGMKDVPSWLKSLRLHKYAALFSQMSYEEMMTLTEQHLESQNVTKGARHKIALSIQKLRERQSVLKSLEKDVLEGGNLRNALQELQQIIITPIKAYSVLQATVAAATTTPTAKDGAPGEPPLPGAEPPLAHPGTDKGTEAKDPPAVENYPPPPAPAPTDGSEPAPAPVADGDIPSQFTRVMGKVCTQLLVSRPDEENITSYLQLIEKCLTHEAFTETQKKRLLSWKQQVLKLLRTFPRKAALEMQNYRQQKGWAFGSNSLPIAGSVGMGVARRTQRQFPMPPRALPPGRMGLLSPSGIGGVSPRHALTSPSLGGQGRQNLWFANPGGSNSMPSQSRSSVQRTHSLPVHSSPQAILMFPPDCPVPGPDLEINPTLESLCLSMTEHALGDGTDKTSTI
inactive: [2] -0.02 | [3] 0 | [4] -0.054 | Nexturastat A 0.202 | [5] -0.132 | givinostat 0.201 | barasertib 0.157 | volasertib 0.078 | [13] -0.047 | epoxomicin 0.02 | [8] -0.124 | [9] 0.023 | rosiglitazone -0.008 | [11] 0.089 | [12] -0.308
active: [1] -0.501

SCAMP2 (UniProt H3BUB6)
inactive: [1] -0.349 | [2] 0.043 | [3] -0.166 | [4] -0.1 | Nexturastat A 0.12 | vemurafenib -0.266 | [5] -0.335 | [6] -0.232 | givinostat -0.024 | barasertib 0.034 | [7] -0.015 | volasertib -0.006 | [13] -0.092 | epoxomicin -0.157 | [8] -0.058 | [10] -0.201 | rosiglitazone -0.034 | [11] 0.064

RNF167 (UniProt Q9H6Y7)
inactive: [1] 0.037 | [2] 0.008 | [3] -0.041 | [4] 0.037 | Nexturastat A -0.059 | vemurafenib 0.031 | [5] -0.06 | [6] -0.096 | givinostat 0.005 | barasertib 0.018 | volasertib 0.003 | [13] -0.043 | epoxomicin 0.039 | [8] 0.103 | [9] 0.057 | [10] -0.008 | rosiglitazone -0.019 | [11] 0.05 | [12] -0.097

RBBP6 (UniProt Q7Z6E9)
UniProt Q7Z6E9, sequence (Q7Z6E9 whole entry, looked up): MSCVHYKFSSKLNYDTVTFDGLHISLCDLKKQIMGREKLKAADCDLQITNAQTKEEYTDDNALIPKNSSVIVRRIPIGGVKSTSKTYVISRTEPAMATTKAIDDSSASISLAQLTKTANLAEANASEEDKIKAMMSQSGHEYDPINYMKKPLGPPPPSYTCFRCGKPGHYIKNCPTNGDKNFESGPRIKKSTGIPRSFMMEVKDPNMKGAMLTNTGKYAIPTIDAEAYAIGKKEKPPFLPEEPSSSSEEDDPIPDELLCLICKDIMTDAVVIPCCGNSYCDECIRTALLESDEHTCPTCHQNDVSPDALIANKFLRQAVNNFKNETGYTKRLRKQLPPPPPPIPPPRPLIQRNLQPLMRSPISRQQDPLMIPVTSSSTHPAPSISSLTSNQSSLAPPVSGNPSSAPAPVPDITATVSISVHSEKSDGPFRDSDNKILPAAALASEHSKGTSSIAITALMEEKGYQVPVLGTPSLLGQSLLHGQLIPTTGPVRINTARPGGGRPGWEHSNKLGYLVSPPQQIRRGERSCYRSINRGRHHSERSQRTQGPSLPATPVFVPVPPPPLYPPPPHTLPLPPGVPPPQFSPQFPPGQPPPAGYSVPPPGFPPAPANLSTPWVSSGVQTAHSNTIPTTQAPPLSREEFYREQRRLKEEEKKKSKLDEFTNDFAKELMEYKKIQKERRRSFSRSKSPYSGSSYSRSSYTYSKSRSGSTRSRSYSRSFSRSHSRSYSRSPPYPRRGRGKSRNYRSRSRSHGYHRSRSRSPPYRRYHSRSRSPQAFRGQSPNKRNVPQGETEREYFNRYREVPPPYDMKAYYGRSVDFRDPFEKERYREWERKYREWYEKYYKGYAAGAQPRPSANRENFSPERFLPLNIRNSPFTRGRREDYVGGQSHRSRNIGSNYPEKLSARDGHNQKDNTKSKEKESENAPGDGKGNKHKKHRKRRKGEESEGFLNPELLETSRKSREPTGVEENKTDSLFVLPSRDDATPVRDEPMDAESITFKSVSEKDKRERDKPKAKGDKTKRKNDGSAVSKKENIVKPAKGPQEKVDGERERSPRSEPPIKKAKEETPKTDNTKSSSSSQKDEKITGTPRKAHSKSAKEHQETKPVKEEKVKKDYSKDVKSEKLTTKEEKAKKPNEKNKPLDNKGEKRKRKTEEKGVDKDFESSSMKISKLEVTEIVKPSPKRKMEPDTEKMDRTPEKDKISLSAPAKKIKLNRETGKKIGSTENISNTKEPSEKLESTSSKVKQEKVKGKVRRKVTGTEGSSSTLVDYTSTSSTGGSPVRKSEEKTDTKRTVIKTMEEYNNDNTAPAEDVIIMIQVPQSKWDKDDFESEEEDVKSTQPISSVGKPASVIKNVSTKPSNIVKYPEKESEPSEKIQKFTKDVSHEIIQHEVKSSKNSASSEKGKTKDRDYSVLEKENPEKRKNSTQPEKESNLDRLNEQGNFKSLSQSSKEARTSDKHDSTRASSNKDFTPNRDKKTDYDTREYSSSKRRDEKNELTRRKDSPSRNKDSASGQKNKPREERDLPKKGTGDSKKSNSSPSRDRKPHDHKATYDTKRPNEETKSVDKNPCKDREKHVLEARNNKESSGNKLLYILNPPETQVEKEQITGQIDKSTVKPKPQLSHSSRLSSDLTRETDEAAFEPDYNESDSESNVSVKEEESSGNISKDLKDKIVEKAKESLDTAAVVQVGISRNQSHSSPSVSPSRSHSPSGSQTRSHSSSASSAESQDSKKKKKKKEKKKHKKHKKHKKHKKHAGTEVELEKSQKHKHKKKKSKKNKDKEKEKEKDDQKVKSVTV
inactive: [1] -0.108 | [2] 0.119 | [3] 0.03 | [4] 0.127 | Nexturastat A -0.051 | vemurafenib 0.008 | [5] 0.068 | [6] -0.023 | givinostat 0.043 | barasertib -0.018 | [7] -0.061 | volasertib -0.068 | [13] 0.013 | epoxomicin -0.001 | [8] -0.023 | [9] -0.003 | [10] 0.024 | rosiglitazone 0.014 | [12] -0.014

RPS15 (UniProt P62841)
inactive: [1] -0.014 | [2] 0.038 | [3] -0.146 | [4] 0.005 | Nexturastat A 0.285 | vemurafenib -0.117 | [5] -0.175 | [6] 0.1 | givinostat -0.041 | barasertib -0.125 | [7] 0.2 | volasertib 0.294 | [13] -0.017 | epoxomicin -0.056 | [8] 0 | [9] 0.061 | [10] -0.099 | rosiglitazone -0.113 | [11] 0.164 | [12] 0.02

SIK3 (UniProt H0Y4E8)
inactive: [1] 0.017 | [2] 0.18 | [3] -0.062 | [4] -0.066 | vemurafenib -0.08 | [5] -0.076 | [6] -0.026 | givinostat 0.098 | [7] 0.032 | volasertib -0.109 | [13] -0.02 | [8] -0.058 | [9] -0.065 | [10] -0.111 | [11] -0.019 | [12] -0.071

RBM17 (UniProt Q96I25)
inactive: [1] -0.004 | [2] -0.036 | [3] 0.057 | [4] 0.012 | Nexturastat A 0.007 | vemurafenib 0.068 | [5] 0.118 | [6] 0.013 | givinostat 0.028 | barasertib 0.043 | [7] -0.08 | [13] 0.085 | epoxomicin 0.066 | [8] -0.271 | [9] -0.059 | [10] 0.048 | rosiglitazone 0.099 | [11] 0.088 | [12] -0.037
active: volasertib -0.422

RRAS2 isoform 4 (UniProt P62070)
UniProt P62070, sequence (P62070 whole entry, looked up): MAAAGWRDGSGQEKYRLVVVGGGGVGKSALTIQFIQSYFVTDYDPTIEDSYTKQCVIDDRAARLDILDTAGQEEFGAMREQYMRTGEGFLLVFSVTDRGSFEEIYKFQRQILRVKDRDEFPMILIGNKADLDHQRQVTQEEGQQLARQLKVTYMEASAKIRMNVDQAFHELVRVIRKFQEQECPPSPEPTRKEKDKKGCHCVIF
active: [12] 0.207
inactive: [1] -0.016 | [2] -0.02 | [3] -0.009 | [4] -0.021 | Nexturastat A -0.015 | vemurafenib 0.011 | [5] -0.037 | [6] -0.034 | givinostat -0.017 | barasertib -0.049 | [7] 0.061 | volasertib 0.124 | [13] -0.048 | epoxomicin 0.063 | [8] 0.004 | [9] 0.014 | [10] -0.013 | rosiglitazone 0.019 | [11] -0.064

RNF185 (UniProt Q96GF1)
inactive: [2] -0.055 | [3] -0.074 | vemurafenib 0.009 | [5] 0.1 | [6] -0.081 | givinostat -0.013 | barasertib 0.055 | [7] -0.041 | volasertib -0.101 | [13] -0.06 | [8] 0.02 | [9] -0.003 | [10] 0.028 | rosiglitazone -0.075 | [12] 0.09

SEMG2 (UniProt Q02383)
inactive: [1] -0.038 | Nexturastat A -0.062 | [6] -0.097 | barasertib 0.015 | [7] 0.043 | [13] 0.15 | epoxomicin 0.06 | [9] 0.035 | rosiglitazone 0.049 | [12] 0.058
